From paper PMC5540273 (PLoS ONE, 2017)

Tested on: EPHA1
Conditions: concentration: 1 μM, replicates: in singlicate; n = 1
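Further: KINOMEscan kinase panel screen.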

Row | SMILES | %Inh [%]
1 | Cc1cccc(-c2nc(Nc3cccc(C(N)=O)c3)c3ccccc3n2)n1 [GW876019] | 57
2 | CC(C)(C)c1ccc(C(=O)Nc2cn3cc(-c4cccnc4)ccc3n2)cc1 | 12
3 | Clc1cc(Cl)cc(Nc2ccnc(Nc3cc(Cl)cc(Cl)c3)n2)c1 [GSK175726] | 54
4 | COc1ccc(CNC(=O)NC2CCN(c3ccnc(Nc4cc(OC)c(OC)c(OC)c4)n3)C2)cc1 (stereo not drawn) [GSK1379748] | 1
5 | Fc1cccc(COc2nnc(-c3ccc4c(c3)CCO4)o2)c1 | 0
6 | CN1C(=O)C(Nc2ccc(Cl)c(C(=O)O)c2)=C(c2ccc(Cl)cc2)C1=O [SB-404290] | 5
7 | Cn1cncc1-c1ccc2ncnc(Nc3ccc(OCc4ccccc4)cc3)c2c1 [GW320571] | 25
8 | Nc1ncnc2[nH]c(-c3ccccc3)nc12 [AH5015] | 16
9 | Cc1nnc(-c2ccc3occ(-c4ccc(S(C)=O)cc4)c3c2)[nH]1 (stereo not drawn) | 0
10 | Fc1cc(Cl)ccc1Nc1ccnc2cc(I)ccc12 [GW551191] | 71
11 | CC(C)(C)c1ccc(C(=O)Nc2cn3cc(Cl)ccc3n2)cc1 | 0
12 | C[C@@H]1CCCCN1c1cc(-c2ccc3c(N)n[nH]c3c2)nc(N)n1 [GSK2258759] | 8
13 | Cc1cccc(-c2nc(Nc3ccc4[nH]ncc4c3)c3ccccc3n2)n1 [GW857175] | 12
14 | Cc1cccc(-c2cc(Nc3ccncc3)c3ccccc3n2)n1 [GSK223675] | 4
15 | COc1cc2nccc(Nc3ccc(NC(=O)c4ccc(C)cc4)c(O)c3)c2cc1OC.Cl [GW440132] | 17
16 | COc1cc(Nc2nccc(N3CCC(NC(=O)Nc4cc(C)ccc4C)C3)n2)cc(OC)c1OC (stereo not drawn) [GSK1379762] | 22
17 | COC(=O)c1c(-c2ccccc2)c2cc(OC)ccc2c(=O)n1Cc1ccccc1 | 0

Row | SMILES | %Inh [%]
18 | Cc1c(Cn2ccn3c(=O)cc(N4CCOCC4)nc23)cccc1C(F)(F)F [GSK2289044] | 9
19 | Cl.Oc1ccc(-c2nc(-c3ccccc3)[nH]c2-c2ccncc2)cc1 [SB-428218] | 55
20 | CC1=C(C(=O)Nc2cc3cn[nH]c3cc2F)C(c2ccc(C(F)(F)F)cc2)CC(=O)N1 (stereo not drawn) [GSK429286] | 22
21 | CCCc1ccc(S(=O)(=O)NC2CCN(c3ccnc(Nc4ccc(F)cc4)n3)C2)cc1 (stereo not drawn) [GSK1379715] | 8
22 | Cc1ccc(NC(=O)Nc2cccc(Cl)c2)cc1-c1ccc(C(=O)Nc2ccncc2)cc1 [GSK1398468] | 6
23 | O=S(=O)(c1ccc(-c2ccnc3[nH]ccc23)cc1)N1CCCC1 [GSK846226] | 5
24 | Cn1ccc2ncnc(Oc3ccc(NC(=O)Nc4ccccc4)cc3)c21 | 7
25 | CCn1c(-c2ccccn2)nc2cnccc21 [SB-736398] | 21
26 | CC(=O)Nc1nc2cnc(Nc3cc(NC(=O)c4cccc(CCC#N)c4)ccc3C)nc2s1 | 0
27 | Cc1cccc(-c2nc(C)cc(Nc3ccncc3)n2)n1 [GSK257997] | 0
28 | CS(=O)(=O)c1ccc(-c2c(-c3ncn[nH]3)sc(N3CCOCC3)c2C#N)cc1 | 24
29 | O=C(O)COc1ncnc2cc(-c3ccc4[nH]ncc4c3)sc12 | 15
30 | Cc1c(O)cccc1Nc1ccnc2ccc(C(F)(F)F)cc12.Cl [GW466413] | 77
31 | O=C(Nc1ccc2c(c1)OCO2)NC1CCN(c2ccnc(Nc3ccc(F)cc3)n2)C1 (stereo not drawn) [GSK1379724] | 18
32 | Cl.c1ccc(-c2n[nH]cc2-c2ccnc(-c3ccc(CN4CCOCC4)cc3)c2)nc1 [GW776245] | 7
33 | Cc1ccc(NC(=O)Nc2cc(C(C)(C)C)nn2-c2ccccc2)cc1 [GSK1014915] | 7

Tested on: EPHA2
Conditions: concentration: 1 μM, replicates: in singlicate; n = 1

Row | SMILES | %Inh [%]
34 | Cc1cccc(-c2nc(Nc3cccc(C(N)=O)c3)c3ccccc3n2)n1 [GW876019] | 32
35 | CC(C)(C)c1ccc(C(=O)Nc2cn3cc(-c4cccnc4)ccc3n2)cc1 | 12
36 | Clc1cc(Cl)cc(Nc2ccnc(Nc3cc(Cl)cc(Cl)c3)n2)c1 [GSK175726] | 46
37 | COc1ccc(CNC(=O)NC2CCN(c3ccnc(Nc4cc(OC)c(OC)c(OC)c4)n3)C2)cc1 (stereo not drawn) [GSK1379748] | 14
38 | Fc1cccc(COc2nnc(-c3ccc4c(c3)CCO4)o2)c1 | 0
39 | CN1C(=O)C(Nc2ccc(Cl)c(C(=O)O)c2)=C(c2ccc(Cl)cc2)C1=O [SB-404290] | 0
40 | Cn1cncc1-c1ccc2ncnc(Nc3ccc(OCc4ccccc4)cc3)c2c1 [GW320571] | 17
41 | Nc1ncnc2[nH]c(-c3ccccc3)nc12 [AH5015] | 23
42 | Cc1nnc(-c2ccc3occ(-c4ccc(S(C)=O)cc4)c3c2)[nH]1 (stereo not drawn) | 0
43 | Fc1cc(Cl)ccc1Nc1ccnc2cc(I)ccc12 [GW551191] | 26
44 | CC(C)(C)c1ccc(C(=O)Nc2cn3cc(Cl)ccc3n2)cc1 | 0
45 | C[C@@H]1CCCCN1c1cc(-c2ccc3c(N)n[nH]c3c2)nc(N)n1 [GSK2258759] | 0
46 | Cc1cccc(-c2nc(Nc3ccc4[nH]ncc4c3)c3ccccc3n2)n1 [GW857175] | 1
47 | Cc1cccc(-c2cc(Nc3ccncc3)c3ccccc3n2)n1 [GSK223675] | 0
48 | COc1cc2nccc(Nc3ccc(NC(=O)c4ccc(C)cc4)c(O)c3)c2cc1OC.Cl [GW440132] | 8
49 | COc1cc(Nc2nccc(N3CCC(NC(=O)Nc4cc(C)ccc4C)C3)n2)cc(OC)c1OC (stereo not drawn) [GSK1379762] | 8
50 | COC(=O)c1c(-c2ccccc2)c2cc(OC)ccc2c(=O)n1Cc1ccccc1 | 3

Row | SMILES | %Inh [%]
51 | Cc1c(Cn2ccn3c(=O)cc(N4CCOCC4)nc23)cccc1C(F)(F)F [GSK2289044] | 13
52 | Cl.Oc1ccc(-c2nc(-c3ccccc3)[nH]c2-c2ccncc2)cc1 [SB-428218] | 1
53 | CC1=C(C(=O)Nc2cc3cn[nH]c3cc2F)C(c2ccc(C(F)(F)F)cc2)CC(=O)N1 (stereo not drawn) [GSK429286] | 14
54 | CCCc1ccc(S(=O)(=O)NC2CCN(c3ccnc(Nc4ccc(F)cc4)n3)C2)cc1 (stereo not drawn) [GSK1379715] | 12
55 | Cc1ccc(NC(=O)Nc2cccc(Cl)c2)cc1-c1ccc(C(=O)Nc2ccncc2)cc1 [GSK1398468] | 3
56 | O=S(=O)(c1ccc(-c2ccnc3[nH]ccc23)cc1)N1CCCC1 [GSK846226] | 0
57 | Cn1ccc2ncnc(Oc3ccc(NC(=O)Nc4ccccc4)cc3)c21 | 0
58 | CCn1c(-c2ccccn2)nc2cnccc21 [SB-736398] | 6
59 | CC(=O)Nc1nc2cnc(Nc3cc(NC(=O)c4cccc(CCC#N)c4)ccc3C)nc2s1 | 34
60 | Cc1cccc(-c2nc(C)cc(Nc3ccncc3)n2)n1 [GSK257997] | 9
61 | CS(=O)(=O)c1ccc(-c2c(-c3ncn[nH]3)sc(N3CCOCC3)c2C#N)cc1 | 19
62 | O=C(O)COc1ncnc2cc(-c3ccc4[nH]ncc4c3)sc12 | 10
63 | Cc1c(O)cccc1Nc1ccnc2ccc(C(F)(F)F)cc12.Cl [GW466413] | 11
64 | O=C(Nc1ccc2c(c1)OCO2)NC1CCN(c2ccnc(Nc3ccc(F)cc3)n2)C1 (stereo not drawn) [GSK1379724] | 16
65 | Cl.c1ccc(-c2n[nH]cc2-c2ccnc(-c3ccc(CN4CCOCC4)cc3)c2)nc1 [GW776245] | 6
66 | Cc1ccc(NC(=O)Nc2cc(C(C)(C)C)nn2-c2ccccc2)cc1 [GSK1014915] | 7
